Measurements: PubChem BioAssay AID1159580 (chemical genetic matrix, 2015)
Where “and” joins values, the source holds several entries; their conditions need not be identical. Identical values can stand only once. Screen size: about 5,500 compounds; about 2,000 (36%) were called active. Roughly 18% stayed inconclusive and do not appear here. Rule as the data show it: active = normalized growth mostly below about 0.91 (no sharp cut-off); inconclusive = no clear call, values can overlap the other calls; inactive = mostly above about 0.92. The list shows a part of the results.

Assay: chemical genetic growth profiling, strain panel (AID 1159580);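 also: tested at 20 µM; growth read once vehicle control cultures reached saturation at 30 °C; 1 = growth at the plate median or of vehicle wells; lower values mean less growth of the strain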
Conditions: S. cerevisiae deletion strains, growth OD

Measured: normalized growth

C[C@@H]1CC[C@H]2[C@@H](C)C(=O)O[C@@H]3O[C@@]4(C)CC[C@@H]1[C@]32OO4
inactive: locus YAL013W, strain DEP1, active compounds read low 0.924 | locus YBR021W, strain FUR4, active compounds read low 0.948 | locus YBR229C, strain ROT2, active compounds read low 0.942 | locus YDL005C, strain med2, active compounds read low 0.967 | locus YDL040C, strain nat1, active compounds read low 0.949 | locus YDL074C, strain BRE1, active compounds read low 0.83 | locus YDL101C, strain DUN1, active compounds read low 0.913 | locus YDR001C, strain nth1, active compounds read low 0.932 | locus YDR195W, strain ref2 0.956 | locus YDR334W, strain swr1, active compounds read low 0.917 | locus YER110C, active compounds read low 0.932 | locus YER111C, strain swi4, active compounds read low 0.93 | locus YGL078C, strain dbp3, active compounds read low 0.939 | locus YGL167C, strain pmr1, active compounds read low 0.973 | locus YGL173C, strain kem1, active compounds read low 0.907 | locus YGL227W, strain vid30, active compounds read low 0.95 | locus YGR252W, strain gcn5, active compounds read low 0.854 | locus YHR094C, strain hxt1, active compounds read low 0.94 | locus YIL073C, strain SPO22, active compounds read low 0.741 | locus YJL154C, strain vps35, active compounds read low 0.928 | locus YJR043C, strain POL32, active compounds read low 0.867
active: locus YAL021C, strain ccr4, active compounds read low 0.741 | locus YAL026C, strain drs2, active compounds read low 0.824 | locus YAL030W, strain snc1, active compounds read low 0.89 | locus YBL061C, strain skt5, active compounds read low 0.903 | locus YBR009C, strain hhf1, active compounds read low 0.788 | locus YBR023C, strain chs3, active compounds read low 0.906 | locus YBR171W, strain sec66, active compounds read low 0.889 | locus YBR231C, strain swc5, active compounds read low 0.713 | locus YBR279W, strain paf1, active compounds read low 0.864 | locus YCL011C, strain gbp2, active compounds read low 0.869 | locus YCL016C, strain dcc1, active compounds read low 0.837 | locus YCL029C, strain bik1, active compounds read low 0.887 | locus YCL069W, strain vba3, active compounds read low 0.924 | locus YCR088W, strain abp1, active compounds read low 0.921 | locus YDL035C, strain GPR1, active compounds read low 0.825 | locus YDL134C, strain PPH21, active compounds read low 0.818 | locus YDL185W, strain tfp1, active compounds read low 0.875 | locus YDL192W, strain arf1, active compounds read low 0.867 | locus YDR069C, strain doa4, active compounds read low 0.872 | locus YDR101C, strain arx1, active compounds read low 0.887 | locus YDR137W, strain rgp1, active compounds read low 0.388 | locus YDR150W, strain NUM1, active compounds read low 0.899 | locus YDR159W, strain sac3, active compounds read low 0.595 | locus YDR162C, strain NBP2, active compounds read low 0.817 | locus YDR297W, strain sur2, active compounds read low 0.893 | locus YDR318W, strain mcm21, active compounds read low 0.841 | locus YDR335W, strain msn5, active compounds read low 0.853 | locus YDR388W, active compounds read low 0.868 | locus YDR392W, strain spt3, active compounds read low 0.374 | locus YDR502C, strain sam2, active compounds read low 0.815 | locus YEL003W, strain gim4, active compounds read low 0.808 | locus YEL037C, strain rad23, active compounds read low 0.915 | locus YEL061C, strain CIN8 (second series), active compounds read low 0.889 | locus YEL061C, strain CIN8, active compounds read low 0.891 | locus YER015W, strain faa2, active compounds read low 0.761 | locus YER016W, strain bim1, active compounds read low 0.904 | locus YER155C, strain BEM2 (second series), active compounds read low 0.655 | locus YER155C, strain BEM2, active compounds read low 0.922 | locus YER167W, strain BCK2, active compounds read low 0.784 | locus YFR010W, strain ubp6, active compounds read low 0.841 | locus YGL086W, strain mad1, active compounds read low 0.827 | locus YGL240W, strain doc1, active compounds read low 0.757 | locus YGL248W, strain PDE1, active compounds read low 0.818 | locus YGL253W, strain hxk2, active compounds read low 0.707 | locus YGR078C, strain PAC10, active compounds read low 0.789 | locus YGR135W, strain pre9, active compounds read low 0.858 | locus YHR013C, strain ard1, active compounds read low 0.781 | locus YHR027C, strain rpn1, active compounds read low 0.781 | locus YHR030C, strain SLT2, active compounds read low 0.837 and 0.62 | locus YHR079C, strain IRE1 (second series), active compounds read low 0.89 | locus YHR079C, strain IRE1, active compounds read low 0.654 | locus YHR129C, strain ARP1, active compounds read low 0.89 | locus YHR142W, strain chs7, active compounds read low 0.856 | locus YHR200W, strain rpn10, active compounds read low 0.851 | locus YIL066C, strain RNR3, active compounds read low 0.805 | locus YIL125W, strain kgd1, active compounds read low 0.893 | locus YIR030C, strain dcg1, active compounds read low 0.918 | locus YJL092W, strain hpr5, active compounds read low 0.859 | locus YJL095W, strain BCK1 (second series), active compounds read low 0.798 | locus YJL095W, strain BCK1, active compounds read low 0.625 and 0.71 | locus YJL115W, strain asf1, active compounds read low 0.861 | locus YJL129C, strain trk1, active compounds read low 0.703 | locus YJL134W, strain LCB3, active compounds read low 0.927 | locus YJL164C, strain tpk1, active compounds read low 0.871 | locus YJL166W, strain qcr8, active compounds read low 0.813 | locus YJL168C, strain set2, active compounds read low 0.915 | locus YJL187C, strain SWE1 (second series), active compounds read low 0.843 | locus YJR066W, strain TOR1, active compounds read low 0.738 | locus YJR075W, strain HOC1, active compounds read low 0.79
